The source of these data is ChEMBL document CHEMBL1157539, “Thousands of chemical starting points for antimalarial lead identification” (Nature, 2010).

SMILES strings stand for the structures. “And” between values parts separate entries of the source, which are not always exact repeats. Equal values may be shown once. The full ranking holds about 13,000 compounds; the median of “IFI” is about 4, and the highest 2% start at about 17. The list comes from a sample in which the highest values are over-represented; it also holds similar structures and randomly drawn compounds.

A short description of the assay: GSK_TCMDC: Inhibition Frequency Index (IFI). The number of non-kinase HTS assays where a compound showed > 50 % inhibition, expressed as a percentage of the number of such assays in which the compound was tested. The assay is classed as functional.
Molecule `Cc1nnc2sc(-c3cccc(NC(=O)c4ccc(N5CCCCC5)c([N+](=O)[O-])c4)c3)nn12` registered an IFI of 1.47%.
For `CCN(CC)CCCC(C)Nc1ccnc2ccc(OC)cc12` (stereo unspecified) the value was 0.73%; for `NC[C@H](CC1CCCCC1)NC(=O)c1ccc(-c2ccnc3[nH]ccc23)s1`, 22.2%; for `CC1CN(c2nc(NCCc3ccc(O)cc3)nc(NCc3ccccc3-c3ccc(C(F)(F)F)cc3)n2)CC(C)N1` (stereo unspecified), 17.2%.
For `CCCCNCc1ccc(-c2nc(CN(CCCn3ccnc3)C(=O)C3COc4ccccc4O3)cs2)cc1` (stereo unspecified) the value was 4.93%; for `O=C(Cn1c(SCc2cccc(F)c2F)cc(=O)c2ccccc21)N(CCCn1ccnc1)Cc1ccc(-c2ccc(C(F)(F)F)cc2)cc1`, 2.17%.
For `COc1ccc2nccc([C@@H](O)CN3CCC(NCc4ccc5nc[nH]c(=O)c5c4)CC3)c2c1` the value was 0%.
`O=C(Nc1ccc(F)c(C(F)(F)F)c1)N[C@H]1CCN(CCCCCNC(=O)C2CC2c2ccc(Cl)c(Cl)c2)C1` (stereo partly specified): the IFI stood at 15.9%.
As for `Cc1ccc(NC(=O)Nc2ccccc2)cc1-c1ccc(C(=O)Nc2ccncc2)cc1`, the figure is 25.7%; as for `CCCOc1cc2c(cc1OCCC)C(C=Cc1ccc(Cl)cc1Cl)=NC(C)C2` (stereo unspecified), 19%; as for `O=C(Nc1ccc([N+](=O)[O-])cc1)Nc1cc(C(F)(F)F)ccc1F`, 8.62%.
In turn, `CC[C@H](C)CNCc1ccc(OCc2cccc(COc3ccc(CNC[C@@H](C)CC)cc3I)c2)c(I)c1` came in with an IFI of 15.3%.
The molecule `CCN(CC)CCN(Cc1ccc(-c2ccc(C(F)(F)F)cc2)cc1)C(=O)Cn1c(CCc2c(F)cccc2F)nc(=O)c2ccccc21` returned an IFI of 11.7%.
As for `COc1ccc(NC(=O)CCNc2cc(C)nc(NCCc3ccc(F)cc3)n2)cc1`, the figure is 4.88%; as for `CCN(CCCN1CCCCC1)c1cc(C)nc(Nc2ccc(Cl)cc2C)n1`, 5%; as for `O=S(=O)(Nc1cccc(CCN2CCCCC2CCN2CCCC2)c1)c1ccc(Oc2ccccc2)cc1` (stereo unspecified), 17.5%.
For `CCN(CC)Cc1cccc(-c2cc3c(-c4ccc(C(=O)O)c(C(C)C)c4)ccnc3[nH]2)c1OC` the value was 0%.
On to `COc1ccc(-c2cncc3ccc(C(=O)NCc4ccncc4)nc23)cc1`, for which the IFI is 6.45%.
`CC(C)C[C@H](NC(=O)c1cc2ccccc2s1)C(=O)N[C@H]1CCN(Cc2ccc(OC[C@@H]3CCCN3C)c(Cl)c2)C1` registered an IFI of 6.67%.
As for `CN1CCCC(CN2CCN(Cc3cccc(-c4ccc(-c5nc6ccccc6[nH]5)s4)c3)CC2)C1` (stereo unspecified), the figure is 5.63%; as for `COc1c(OC)c(OC)c2ccccc2c1CCNCCCCNCCc1c(OC)c(OC)c(OC)c2ccccc12`, 18.3%.
On to `C=CCC1OC(=O)c2cc(OC)cc(OC)c21` (stereo unspecified), for which the IFI came out at 33.6%.
Regarding `Fc1ccc(NC(S)=NN=Cc2ccccn2)cc1`, the IFI amounted to 7.48%.
For `Cc1ccc(F)cc1-c1cc(N2CCCN(C(=O)c3ccc(Br)o3)CC2)ncn1` the value was 0%; for `COc1ccc(C(=O)Nc2ccc(Cl)cc2C(=O)Nc2ccncc2)cc1`, 1.35%; for `Cc1cc(=O)c(-c2ccc(Oc3cccc(C(F)(F)F)c3)cc2)c(C)[nH]1`, 2.56% and 2.24%.
